From PubChem BioAssay AID743060 (The Scripps Research Institute Molecular Screening Center, 2013) come the findings set out here.

This test in a line: inhibitors of T. brucei MetRS aminoacylation, late-stage follow-up, biochemical, radioactivity, round 1 (AID 743060). The following applies: purified enzyme, radiolabel aminoacylation, scintillation, 2 h; at 10 µM; stronger effect = higher value.
For the molecule `CCCCn1c(CCNC(=O)c2ccc(F)cc2)nc2ccccc21`, the inhibition came out at 2.32%.

Regarding `Cc1ccc(C(=O)NCCc2nc3ccccc3[nH]2)cc1[N+](=O)[O-]`, the inhibition amounted to 86.4%.

For the molecule `O=C(Cn1cc(C(=O)COc2ccccc2)c2ccccc21)Nc1cccc(C(F)(F)F)c1`, the inhibition is -11.8%.

`O=C(CN1CCSC1=NCc1ccccc1)c1ccc(Cl)c(Cl)c1`: the inhibition is 28%.

In the case of `CN(Cc1cc(Cl)cc(Cl)c1)[C@H]1C[C@H]2c3[nH]c4ccccc4c3CCN2C(=O)[C@H]1CO`, the inhibition was 101%.

On to `Cc1ccc(CNC(=O)CSc2nnc3c(n2)[nH]c2ccc(C)cc23)cc1`, for which the inhibition came to 71.3%.

For `COc1ccc2[nH]c3nc(SCC(=O)Nc4ccc5c(c4)OCO5)nnc3c2c1`, the inhibition was found to be 65.6%.

On to `CC(=O)N(CCc1ccccc1)C1CC(=O)N(c2ccc(Cl)cc2)C1=O` (centres undefined), for which the inhibition was -17.1%.

As to `COc1ccc(NC(=O)C2CC(=O)n3c(nc4ccccc43)N2)cc1` (centres undefined), the inhibition is -13.4%.

In the case of `O=C(Cn1cnc2ccccc21)Nc1cccc([N+](=O)[O-])c1`, the inhibition was determined as 91.9%.

`O=C(CCC(=O)Nc1cccc([N+](=O)[O-])c1)NN=Cc1cccs1`: the inhibition came out at 74.3%.

For the molecule `Cn1c(CCNC(=O)c2ccc(Cl)cc2)nc2ccccc21`, the inhibition was determined as 3.39%.

Consider `COc1ccccc1NC(=O)CSc1nnc2c(n1)[nH]c1ccc(C)cc12`, for which the inhibition was determined as 14.5%.

`Brc1cnc2nc(SCc3nc4ccccc4[nH]3)[nH]c2c1`: the inhibition worked out at 84.9%.

Regarding `CC(C)OCCCN1CC(=O)N2C(c3cccc([N+](=O)[O-])c3)c3[nH]c4ccccc4c3C[C@H]2C1=O` (some centres undefined), the inhibition was 93.1%.

As for `Cc1ccc(NC(=O)CN(C)C(=O)CCSc2ccc(F)cc2)cc1`, the inhibition was 67.3%.

As to `COc1cccc(NC(=O)CSc2nnc3c(n2)[nH]c2ccc(C)cc23)c1`, the inhibition worked out at 94.2%.

In the case of `CCN(C(=O)Cn1cc(C(=O)C(=O)N2CCOCC2)c2ccccc21)c1ccccc1`, the inhibition was -23.7%.

Take `O=C1[C@@H]2Cc3c([nH]c4ccccc34)C(c3cccc([N+](=O)[O-])c3)N2C(=O)CN1CCCO` (some centres undefined): the inhibition turned out to be 97.5%.
